Assay results taken from the supplement of paper PMC10646978.
± gives the standard deviation.

Tests used:
Conditions in all cases: modulator concentration 10 µM
[1] = test system: RAW-Dual (murine macrophage reporter line); experiment: NF-kB reporter (SEAP) activity fold change vs agonist alone; higher = enhanced NF-kB activity
Method in brief: (§1)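 RAW-Dual murine macrophage reporter cells were plated at 50 000 per well in 384-well plates, pin-transferred compound to 10 μM final, and pre-incubated for 1 hour at 37 °C before a PRR agonist was added and the cells incubated overnight. NF-κB activity was read from supernatant SEAP with QUANTI-Blue at 620 nm absorbance, and IRF activity from Lucia luciferase with QUANTI-Luc by luminescence. Each signal was expressed as fold change by dividing by the mean agonist-only control on the same plate. Two replicate plates were averaged, with errors obtained by propagation.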

[2] = test system: RAW-Dual (murine macrophage reporter line); experiment: IRF reporter (Lucia luciferase) activity fold change vs agonist alone; higher = enhanced IRF activity
Method in brief: as §1

[3] = test system: RAW-Dual (murine macrophage reporter line); experiment: viability score (confluency relative to resting cells, overnight) (fraction); higher = more viable, active = viable (0.7 or more)
Method in brief: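 Two confluency masks, generated with IncuCyte software over all imaged wells, were applied to IncuCyte images of RAW-Dual macrophages. The cells, in 384-well plates, had been exposed overnight to 10 μM final compound. The viability score is confluency as a fraction of resting cells, and a compound met the cutoff only with both masks above 70% of resting cells.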

[4] = agonist: CpG ODN 1826 0.5 ug/mL

SMILES	NF-kB reporter [1, 4]	NF-kB reporter ([1]; agonist: LPS 0.1 ug/mL)	NF-kB reporter ([1]; agonist: MPLA […])	IRF reporter ([2]; agonist: 3'3'-cGAMP 10 ug/mL)	IRF reporter ([2]; agonist: LPS 0.1 ug/mL)	IRF reporter ([2]; agonist: MPLA […])	viability score [3]
Br.CCCCn1c(=N)n(CC(=O)OC)c2ccccc21	1.13 ± 0.1	0.957 ± 0.081	1.05 ± 0.059	0.955 ± 0.055	1 ± 0.055	1.15 ± 0.15	0.999 (active)
COc1ccc(C2N3CC4(C)CN2CC(C)(C3)C4=O)cc1 (stereo unspecified)	1.03 ± 0.17	0.973 ± 0.093	0.947 ± 0.082	1.03 ± 0.027	1.32 ± 0.2	1.27 ± 0.15	1 (active)
COc1ccc(-n2cnc3cc(NC(C)=O)ccc32)cc1	0.978 ± 0.18	0.973 ± 0.089	0.885 ± 0.07	0.861 ± 0.025	1.19 ± 0.15	1.14 ± 0.12	1.01 (active)
N=C(N)Nc1nc(-c2ccccc2)c(-c2ccccc2)s1	0.98 ± 0.2	1.23 ± 0.18	1.29 ± 0.1	1.27 ± 0.06	1.26 ± 0.22	1.33 ± 0.19	1 (active)
CC(=NNC(=O)CSc1nc2ccccc2n1Cc1ccccc1)c1ccc(Br)cc1	0.996 ± 0.12	0.996 ± 0.1	1.04 ± 0.036	0.942 ± 0.042	0.946 ± 0.16	1.01 ± 0.29	0.996 (active)
CC(C)=CCCC(C)=CC=NNC(=S)Nc1ccc(C)cc1	0.855 ± 0.049	1.12 ± 0.075	1.02 ± 0.065	0.256 ± 0.019	1.55 ± 0.19	1.5 ± 0.18	0.997 (active)
COc1ccc(OC)c(Nc2nc(-c3c(C)nc4ccccn34)cs2)c1	1.35 ± 0.22	1.45 ± 0.12	1.58 ± 0.13	0.241 ± 0.0091	1.25 ± 0.22	1.53 ± 0.24	0.967 (active)
O=c1oc2cc(O)ccc2c2ccccc12	1.05 ± 0.12	0.932 ± 0.085	1.06 ± 0.038	0.813 ± 0.15	1.06 ± 0.097	1.28 ± 0.17	0.782 (active)
Nc1ccc(O)c(C(=O)O)c1	1.08 ± 0.089	0.898 ± 0.12	1.04 ± 0.022	0.956 ± 0.053	0.923 ± 0.084	1.03 ± 0.13	0.989 (active)
Clc1ccc2nsnc2c1NC1=NCCN1 [Prestw-1182]	1.14 ± 0.1	1.06 ± 0.085	0.958 ± 0.044	0.965 ± 0.044	0.93 ± 0.05	1.01 ± 0.13	0.995 (active)
CC#C[C@]1(O)CC[C@H]2[C@@H]3CCC4=CC(=O)CCC4=C3[C@@H](c3ccc(N(C)C)cc3)C[C@@]21C	0.955 ± 0.093	0.722 ± 0.15	1.39 ± 0.15	0.863 ± 0.048	0.868 ± 0.033	1.05 ± 0.31	1 (active)
COc1ccc(NC(=O)c2ccc(C(=N)N(C)C)cc2)c(C(=O)Nc2ccc(Cl)cn2)c1	0.892 ± 0.33	1.18 ± 0.061	1.1 ± 0.11	0.837 ± 0.043	1.05 ± 0.13	1.22 ± 0.26	0.994 (active)
Cc1ccccc1C(=O)Nc1nc(C(C)(C)C)cs1	0.519 ± 0.056	0.997 ± 0.047	1.12 ± 0.11	0.777 ± 0.047	1.23 ± 0.13	1.35 ± 0.13	1 (active)
